BoNT-A LC inh2 – inhibitors of Botulinum neurotoxin A light chain protease. multiplex microsphere protease substrate cleavage, flow cytometry. inhibition, % at 10 µM. 360,000 tested, 0.17% active. AID 588499; note: plate controls were buffer without enzyme for full effect and enzyme alone for no effect
Anthrax LF inh2 – anthrax lethal factor protease inhibition. P15917. multiplex microsphere protease cleavage assay, LF. inhibition, % at 10 µM. 360,000 tested, 0.12% active. AID 588501; note: plate controls were buffer without enzyme for full effect and enzyme alone for no effect
Target sequence (P15917 whole entry, looked up): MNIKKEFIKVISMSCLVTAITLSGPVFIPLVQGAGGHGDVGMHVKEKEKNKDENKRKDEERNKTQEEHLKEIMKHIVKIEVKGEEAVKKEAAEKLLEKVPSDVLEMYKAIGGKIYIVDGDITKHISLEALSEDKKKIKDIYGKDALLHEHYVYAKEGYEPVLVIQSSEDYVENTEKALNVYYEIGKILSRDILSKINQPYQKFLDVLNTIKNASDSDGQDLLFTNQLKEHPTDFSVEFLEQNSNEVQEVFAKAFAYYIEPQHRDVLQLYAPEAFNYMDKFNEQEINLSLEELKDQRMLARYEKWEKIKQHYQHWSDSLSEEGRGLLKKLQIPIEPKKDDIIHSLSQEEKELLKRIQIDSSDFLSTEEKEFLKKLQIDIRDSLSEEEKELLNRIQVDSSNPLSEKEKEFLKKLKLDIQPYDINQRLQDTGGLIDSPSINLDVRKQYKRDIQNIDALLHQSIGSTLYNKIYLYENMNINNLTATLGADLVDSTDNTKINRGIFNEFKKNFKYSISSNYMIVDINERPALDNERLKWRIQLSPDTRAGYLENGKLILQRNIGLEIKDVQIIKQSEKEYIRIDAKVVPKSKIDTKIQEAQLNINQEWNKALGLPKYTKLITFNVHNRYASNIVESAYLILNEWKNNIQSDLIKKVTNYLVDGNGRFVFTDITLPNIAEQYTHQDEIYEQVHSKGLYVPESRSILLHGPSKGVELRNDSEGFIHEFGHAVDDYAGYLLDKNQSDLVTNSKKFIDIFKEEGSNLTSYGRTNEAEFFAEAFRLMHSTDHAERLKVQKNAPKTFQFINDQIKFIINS
BoNT-F LC inh – inhibitors of Botulinum neurotoxin F light chain protease. 360,000 tested, 0.22% active. Multiplex microsphere protease cleavage assay, flow cytometry. inhibition, % at 10 µM; in the data active = inhibition above about 35%, passing the limit was not always enough; inconclusive = no clear call, values can overlap the other calls; note: plate controls were buffer without enzyme for full effect and enzyme alone for no effect
Bead autofluor – compound fluorescence in toxin protease inhibitor counterscreen | compound autofluorescence counterscreen, microsphere flow cytometry; stronger effect = higher value | 360,000 tested, 3.1% active | fluorescence intensity (no concentration beside the values) | AID 624483; in the data active = fluorescence intensity above about 16000; inconclusive = no clear call, values can overlap the other calls
PriA SSB inh – inhibitors of Klebsiella pneumoniae PriA binding to SSB C-terminal tail | AlphaScreen SSBct-PriA binding, biotinylated peptide | inhibition, % at 33 µM | 430,000 tested, 0.6% active; in the data active = inhibition mostly above about 37%, no sharp cut-off; inactive = mostly below about 20%;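 note: plate controls were negative control peptide for no effect and reference peptide for full effect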
Numbers without * were called inactive; u = inconclusive; x = no result given; ! = not active in a repeat. This is a sample that favours compounds with a hit; in the whole collection about 3.1% have one here. Cut-off read from the data, not from the text of the source, unless noted: active = inhibition above about 30%; inconclusive = no clear call, values can overlap the other calls; inactive = below that.

SMILES | BoNT-A LC inh2 | Anthrax LF inh2 | BoNT-F LC inh | Bead autofluor | PriA SSB inh
O=C(NCC1CCCO1)C(C(=O)c1ccc(F)cc1)n1ccccc1=O (stereo not given) | 1 | -1 | 3 | 21506* | -23
O=C(NCCC1=CCCCC1)C(=O)NCC[C@H]1CCCCN1S(=O)(=O)c1cccs1 | x | x | x | x | -5
O=C(Nc1ccc(OCC(=O)N2CCOCC2)cc1)c1ccccc1Cl | -2 | 4 | -6 | 6435 | 6
COc1ccc(OCCCC(=O)Nc2nc(-c3ccccn3)cs2)cc1 | -1 | -4 | -6 | 4062 | -19
Cc1ccc(CNC(=O)CCCOc2cc(=O)n(C)c3ccccc23)o1 | -1 | -8 | -10 | 6564 | -4
COc1cccc(-c2nc(CS(=O)CC(=O)NCCCOC(C)C)c(C)o2)c1 (stereo not given) | 2 | -1 | 5 | 21012* | -10
O=C(Cc1ccccc1[N+](=O)[O-])Nc1ccc2c(c1)OCCO2 | 0 | 1 | -5 | 2455 | 2
O=C(O)Cn1c(O)c(C2=c3ccccc3=NC2=O)sc1=O | -2 | -1 | -17 | 3737 | -9
O=C(Nc1ccc2c(c1)OCO2)N1CCN(Cc2nc(-c3ccc(F)cc3)cs2)CC1 | x | x | x | x | -10
COc1cccc(CNn2cnnc2)c1OCc1ccccc1F | u | -4 | 14 | 20043* | -21
COc1ccccc1NC(=O)N(C1=NCCC1)c1ccc(F)cc1 | x | x | x | x | -10
O=C(O)COc1cccc2ccccc12 | 0 | -2 | -10 | 11450 | -3
Cn1c(=O)c(-c2ccccc2N)nc2ccccc21 | 6 | 0 | 11 | 20647* | -4
COc1cccc(-c2csc(N3CCN(S(=O)(=O)c4ccc(F)cc4)CC3)n2)c1 | 2 | -7 | 1 | 21656* | -4
Cc1cccc(-c2nnc3sc(-c4ccccc4C)nn23)c1 | -1 | -4 | -4 | 16434* | -6
Cc1cnc(C(=O)Nc2ccc(C(C)C)cc2)cn1 | 0 | -1 | -2 | 3899 | -5
CCCN1CCCc2cc(CCNS(=O)(=O)c3ccc(F)c(C)c3)ccc21 | x | x | x | x | 59*
CCN1CCN(c2nc3sc4c(c3c(=O)n2-c2ccc(OC)cc2)CCCCC4)CC1 | -1 | 0 | -3 | 16947* | -6
O=C(Nc1nc(-c2ccccn2)cs1)C1CC1 | -1 | -5 | -1 | 4108 | 104*
COc1cc2nc(N(CCN(C)C)C(=O)c3ccc4ccccc4c3)sc2cc1OC | -2 | -3 | 9 | 6109 | 39*!
O=C(C[n+]1ccccc1)NN=Cc1cc(Br)cc(Br)c1O | x | x | x | x | 57*
COC(=O)/C=C1\SC(=O)NC1=O | x | x | x | x | 2
CCN(CC)C(=S)SC1=C(Cl)CS(=O)(=O)C1 | x | x | x | x | 98*
O=C(Nc1ccc(N2CCCCC2=O)cc1)c1cc(Br)ccc1Cl | x | x | x | x | 7
CC(C)(C)C(=O)Nc1cnc(-n2cccn2)nc1 | x | x | x | x | -1
SMILES | BoNT-A LC inh2 | Anthrax LF inh2 | BoNT-F LC inh | Bead autofluor | PriA SSB inh
Cc1ccc(CNn2cnnc2SCc2ccc(F)cc2)cc1 | 0 | -3 | -1 | 22609* | 0
O=C(NNC(=O)c1ccc(SCC2CCCO2)c([N+](=O)[O-])c1)c1ccc(Cl)c([N+](=O)[O-])c1 (stereo not given) | 6 | -1 | 5 | 21281* | 8
O=C(O)CCCc1nc(-c2ccccc2)no1 | 0 | -3 | -2 | 16634* | 2
C(=Nc1nc2ccccc2[nH]1)c1cccs1 | x | x | x | x | -20
Cc1ccc(N(C(=O)Cn2nnc(-c3cccs3)n2)C(C(=O)NC2CCCC2)c2ccncc2)cc1 (stereo not given) | -2 | -1 | -3 | 22784* | -1
O=C(CCCc1ccccc1)NCc1cccnc1 | -1 | 0 | -3 | 24595* | -9
CC(/C=C/c1ccccc1)=N\Nc1nc(-c2ccccc2)cs1 | -3 | -3 | -4 | 24306* | x
CCN1/C(=C\C(=S)Nc2ccccc2)Sc2ccccc21 | 39* | -5 | -45 | 3324 | 11
Cc1cc(C(=O)Nc2nc3c(s2)C(=O)CC(C)(C)C3)on1 | x | x | x | x | -10
CCOc1ccc2ccccc2c1C(=O)NCC(O)(c1ccccc1)C(F)(F)F (stereo not given) | x | x | x | x | -1
CCn1c(CNC(=O)c2cccs2)nnc1SCC(=O)NO | x | x | x | x | 4
CCS(=O)(=O)c1ccc2oc(Nc3ccc(C(C)C)cc3)nc2c1 | 0 | 0 | -2 | 3016 | -15
CCn1c(CSCc2ccccc2)n[nH]c1=S | 0 | -3 | -4 | 4853 | 8
COc1cc(/C=N/NC(=O)COc2ccccc2C)ccc1OC(=O)c1cccs1 | u | -2 | 0 | 22564* | x
CCn1c(=O)cc(SCC(=O)Nc2ccc3c(c2)OCCO3)c2ccccc21 | 7 | -4 | 10 | 20714* | 4
COc1ccc2nc(OC3CN(C(=O)c4ccsc4)C3)sc2c1 | x | x | x | x | 1
O=S(=O)(c1ccccc1)c1ncc(C(F)(F)F)cc1Cl | 0 | -4 | -4 | 3638 | -9
O=C(COC(=O)CCc1ccccc1)Nc1ncc(Cl)cc1Cl | -1 | -1 | -1 | 16931* | -3
Cc1ccc(Nc2nc(Oc3ccc(=O)[nH]n3)nc(N(C)C)n2)cc1 | 0 | -5 | -13 | 4829 | 5
Nc1ccc(N(CCO)CCO)cc1 | 0 | -3 | -9 | 4273 | 11
Cc1cccc(C)c1-n1nnnc1SCSc1nnnn1-c1c(C)cccc1C | u | -1 | 5 | 21580* | -22
CC(=O)c1cc2c(cc1NC(=O)c1ccc(C)cc1)OCCO2 | -1 | -4 | -6 | 3245 | -8
CCOc1nn(CC)cc1C(=O)Nc1ccc(F)c(Cl)c1 | x | x | x | x | -26
COc1ccc(C2NCCS2)cc1Br (stereo not given) | x | x | x | x | 9
C=CCn1c(CCNC(=O)c2cccs2)nnc1SCC(=O)c1cccc([N+](=O)[O-])c1 | 4 | 0 | 5 | 14951 | 19
SMILES | BoNT-A LC inh2 | Anthrax LF inh2 | BoNT-F LC inh | Bead autofluor | PriA SSB inh
Cc1ncc(CO)c(C=NNc2cccc(Cl)n2)c1O | x | x | x | x | -2
CCOC(=O)N1CCC(NC(=O)C2CCCN(c3nc4ccccc4o3)C2)CC1 (stereo not given) | -3 | 2 | -5 | 25111* | -10
COC(=O)c1ccc(NC(=O)CN2C(=O)C3C4C=CC(C4)C3C2=O)cc1 (stereo not given) | -3 | -1 | -3 | 17210* | -11
CCOC(=O)CSc1nnc(Cc2cc(=O)[nH]c(=O)[nH]2)n1-c1cccc(OC)c1 | u | -14 | -1 | 21403* | -8
CCOC(=O)c1ccc(-c2cccc(C(F)(F)F)c2)nc1C | 1 | -2 | -3 | 22705* | -126
Cn1cc(OCc2ccc(F)cc2)c(=O)cc1C(=O)N1CCc2ccccc21 | x | x | x | x | -20

Source: PubChem (several laboratories)
